We go through 17 compounds from PubChem BioAssay AID504340 (NMMLSC, 2011).

“And” between values parts separate entries of the source, which are not always exact repeats. Equal entries are not always repeated. Unmarked numbers belong to inactive results. The source made the active and inactive calls.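 The calls were made as follows: active = GFP response above 150% of the DMSO control; inconclusive = Under 70 cell events counted for a yeast strain; inactive = the rest.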

A short description of this experiment: yeast TOR pathway CIT2-GFP reporter retest – flow cytometry, third cherry pick, single plex, confirmation (AID 504340).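 Also: median GFP fluorescence over all cells with no mother versus daughter split; sample signal as a ratio to the plate DMSO mean so 100% equals DMSO.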 The following applies: S. cerevisiae CIT2-GFP strain, 3 h, at 10 µM, stronger effect = higher value.
Turning to `CC1=CN2C(=N)/C(=C/c3ccco3)C(=O)N=C2S1`, the GFP response vs DMSO is 112%.
Take `CC1=CN2C(=N)/C(=C/c3ccc(C)o3)C(=O)N=C2S1`: the GFP response vs DMSO was 112%.
With `Nc1nc(NCCOCCO)nc(Nc2cccc(F)c2)c1[N+](=O)[O-]` the figure was 96.1%.
For the compound `COc1cccc(N/C=C/C(=O)c2ccc(C)cc2)c1`, the GFP response vs DMSO was 92.8%.
With `CCc1sc(C(=O)Nc2nc(-c3ccccn3)cs2)cc1C` the figure was 109%; with `Oc1ccc(Cl)c2cccnc12`, 103%.
With `COc1cccc(N/C(C)=C/C(=O)c2ccc(Br)cc2)c1` the figure was 104%; with `COc1ccc(-c2cc(C(F)(F)F)nc(S(C)(=O)=O)n2)cc1OC`, 112% and 109%; with `O=C(N/N=C/c1ccccc1O)c1cccc2ccccc12`, 92.8%.
For the compound `CN(C)CCCNc1cc(O)c2ncccc2c1`, the GFP response vs DMSO is 112%.
Take `Cc1ccc(NN2C(=O)C=C(c3ccccc3)C2=O)cc1`: the GFP response vs DMSO was 151% (active).
With `C=CCNc1nc(N)c([N+](=O)[O-])c(Nc2cccc(Cl)c2)n1` the figure was 114%; with `CSc1nc(S(C)(=O)=O)nc2[nH]c(=O)[nH]c12`, 106%.
As to `COc1cccc(OCc2cc(C(=O)N3CCN(C)C(c4ccccc4)C3)no2)c1` (configuration not stated), the GFP response vs DMSO was 97.7%.
Take `Cc1nc(Nc2ccc(Br)cc2Br)c([N+](=O)[O-])c(=O)[nH]1`: the GFP response vs DMSO was 103%.
With `COc1ccc(Nc2nc(NN)nc(C)c2[N+](=O)[O-])cc1`, the GFP response vs DMSO was 94.5%.
Consider `Cc1cc(C)c(NC(=O)CC(=O)c2ccccc2)c(Cl)c1`, for which the GFP response vs DMSO is 92.8%.
